{
  "source": "PubChem BioAssay (EPA / NIEHS)",
  "note": "“And” between values parts separate entries of the source, which are not always exact repeats. Identical values can stand only once. Results filed as inconclusive are left out. The source made the active and inactive calls. How the source made its calls: active means hit-call score of the fitted dose curve at least 0.9, where 1 is the maximum; inconclusive means response in the unintended direction; inactive means score below 0.9.",
  "data": [
    {"target": "Muscarinic acetylcholine receptor M1 (Homo sapiens) (UniProt P11229)", "sequence (P11229 whole entry, looked up)": "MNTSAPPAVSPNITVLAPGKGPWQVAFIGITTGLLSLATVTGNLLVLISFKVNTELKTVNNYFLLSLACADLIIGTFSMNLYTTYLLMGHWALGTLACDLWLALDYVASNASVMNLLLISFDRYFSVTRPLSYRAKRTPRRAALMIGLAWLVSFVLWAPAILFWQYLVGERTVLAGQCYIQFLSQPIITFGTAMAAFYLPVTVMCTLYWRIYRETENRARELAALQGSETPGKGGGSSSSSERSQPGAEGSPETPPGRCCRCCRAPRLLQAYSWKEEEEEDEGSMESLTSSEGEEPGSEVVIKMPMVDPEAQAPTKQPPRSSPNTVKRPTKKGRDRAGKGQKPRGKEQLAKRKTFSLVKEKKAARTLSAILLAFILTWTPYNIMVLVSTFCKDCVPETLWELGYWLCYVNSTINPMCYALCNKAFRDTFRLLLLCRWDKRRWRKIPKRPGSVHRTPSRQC", "assay": "NVS_GPCR_hM1: NovaScreen (NVS) G Protein-Coupled Receptor Assay for human Muscarinic, M1 Receptor (AID 2283270)", "how_it_was_run": "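Actives from a duplicate 25 uM single-point screen were retested in concentration series. Binding measured as displacement of a radioligand from CHO-derived receptor preparation, 1 h incubation, filtration and scintillation counting, analysed as signal loss against DMSO.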", "values": [
      {"smiles": "CCOC(=O)[C@H](C)Oc1ccc(Oc2nc3ccc(Cl)cc3o2)cc1", "outcome": "inactive"},
      {"smiles": "Oc1ccc(C(c2ccc(O)cc2)C(Cl)(Cl)Cl)cc1", "AC50": "6.79 µM (active)"},
      {"smiles": "CCOC(=O)C(C)Oc1ccc(Oc2nc3ccc(Cl)cc3o2)cc1", "note": "(centres undefined)", "AC50": "17.2 µM (active)"},
      {"smiles": "C=CCOC(Cn1ccnc1)c1ccc(Cl)cc1Cl", "note": "(centres undefined)", "AC50": "5.47 µM (active)"},
      {"smiles": "CCCCOC(=O)C(C)Oc1ccc(Oc2ccc(C(F)(F)F)cn2)cc1", "note": "(centres undefined)", "AC50": "12.1 µM (active)"},
      {"smiles": "CCOC(=O)NCCOc1ccc(Oc2ccccc2)cc1", "outcome": "inactive"}
    ]},
    {"target": "human Leukotriene B4 Receptor 1 (LTB4-BLT1), LTB4R (gene 1241) (UniProt Q15722)", "sequence (Q15722 whole entry, looked up)": "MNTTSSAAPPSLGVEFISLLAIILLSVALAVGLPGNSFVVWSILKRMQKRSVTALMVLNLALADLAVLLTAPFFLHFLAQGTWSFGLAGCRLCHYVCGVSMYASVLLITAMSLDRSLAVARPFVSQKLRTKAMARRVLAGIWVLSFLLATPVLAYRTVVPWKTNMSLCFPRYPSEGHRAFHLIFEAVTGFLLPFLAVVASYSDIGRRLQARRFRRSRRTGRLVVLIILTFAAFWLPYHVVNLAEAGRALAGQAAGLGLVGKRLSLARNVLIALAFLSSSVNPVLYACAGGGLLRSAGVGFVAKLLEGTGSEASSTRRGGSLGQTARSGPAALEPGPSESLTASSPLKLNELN", "assay": "NVS_GPCR_hLTB4_BLT1: NovaScreen (NVS) G Protein-Coupled Receptor Assay for human Leukotriene B4 Receptor 1 (LTB4-BLT1) (AID 2283271)", "how_it_was_run": "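Cell-free human neutrophil receptor preparation, 1 h exposure, radioligand binding read by filter scintillation counting. Single 25 uM duplicate screen, then concentration series topping at 50 uM; binding loss scored against DMSO baseline.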", "values": [
      {"smiles": "O=C(O)C1(C(=O)Nc2ccc(Cl)cc2Cl)CC1", "outcome": "inactive"},
      {"smiles": "Oc1ccc(C(c2ccc(O)cc2)C(Cl)(Cl)Cl)cc1", "outcome": "inactive"},
      {"smiles": "CC(C)(c1ccc(O)cc1)c1ccc(O)cc1", "outcome": "inactive"},
      {"smiles": "C=CCOC(Cn1ccnc1)c1ccc(Cl)cc1Cl", "note": "(centres undefined)", "outcome": "inactive"}
    ]},
    {"target": "Muscarinic acetylcholine receptor M3 (Homo sapiens) (UniProt P20309)", "sequence (P20309 whole entry, looked up)": "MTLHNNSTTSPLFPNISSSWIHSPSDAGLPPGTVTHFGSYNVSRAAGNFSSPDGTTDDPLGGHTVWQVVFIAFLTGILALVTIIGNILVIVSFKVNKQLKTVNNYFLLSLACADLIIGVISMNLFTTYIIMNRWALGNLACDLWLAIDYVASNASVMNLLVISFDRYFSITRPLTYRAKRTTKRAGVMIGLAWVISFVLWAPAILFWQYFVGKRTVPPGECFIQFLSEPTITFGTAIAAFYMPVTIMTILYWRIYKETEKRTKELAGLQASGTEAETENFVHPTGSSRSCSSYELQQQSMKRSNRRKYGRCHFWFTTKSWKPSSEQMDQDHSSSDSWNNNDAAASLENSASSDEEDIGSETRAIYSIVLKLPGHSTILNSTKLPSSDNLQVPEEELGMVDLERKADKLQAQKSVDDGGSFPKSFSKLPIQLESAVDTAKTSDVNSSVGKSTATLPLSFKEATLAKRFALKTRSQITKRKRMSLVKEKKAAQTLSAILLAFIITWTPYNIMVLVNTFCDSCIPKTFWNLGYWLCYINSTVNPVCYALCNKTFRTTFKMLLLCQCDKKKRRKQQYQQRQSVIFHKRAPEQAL", "assay": "NVS_GPCR_hM3: NovaScreen (NVS) G Protein-Coupled Receptor Assay for human Muscarinic, M3 Receptor (AID 2283272)", "how_it_was_run": "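Radioligand displacement binding on human M3 receptor in CHO-derived membranes, 1 h incubation, filter-based scintillation counting. Primary screen in duplicate at 25 uM; actives followed up in concentration series; loss of signal versus DMSO.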", "values": [
      {"smiles": "CCCCC(CC)CN1C(=O)C2C3C=CC(C3)C2C1=O", "note": "(centres undefined)", "AC50": "8.81 µM (active)"},
      {"smiles": "Oc1ccc(C(c2ccc(O)cc2)C(Cl)(Cl)Cl)cc1", "outcome": "inactive"},
      {"smiles": "C=CCOC(Cn1ccnc1)c1ccc(Cl)cc1Cl", "note": "(centres undefined)", "AC50": "5.02 µM (active)"},
      {"smiles": "C[C@]12CC[C@@H]3c4ccc(O)cc4C[C@@H](CCCCCCCCCS(=O)CCCC(F)(F)C(F)(F)F)[C@H]3[C@@H]1CC[C@@H]2O", "note": "(some centres undefined)", "outcome": "inactive"}
    ]},
    {"target": "Muscarinic acetylcholine receptor M2 (Homo sapiens) (UniProt P08172)", "sequence (P08172 whole entry, looked up)": "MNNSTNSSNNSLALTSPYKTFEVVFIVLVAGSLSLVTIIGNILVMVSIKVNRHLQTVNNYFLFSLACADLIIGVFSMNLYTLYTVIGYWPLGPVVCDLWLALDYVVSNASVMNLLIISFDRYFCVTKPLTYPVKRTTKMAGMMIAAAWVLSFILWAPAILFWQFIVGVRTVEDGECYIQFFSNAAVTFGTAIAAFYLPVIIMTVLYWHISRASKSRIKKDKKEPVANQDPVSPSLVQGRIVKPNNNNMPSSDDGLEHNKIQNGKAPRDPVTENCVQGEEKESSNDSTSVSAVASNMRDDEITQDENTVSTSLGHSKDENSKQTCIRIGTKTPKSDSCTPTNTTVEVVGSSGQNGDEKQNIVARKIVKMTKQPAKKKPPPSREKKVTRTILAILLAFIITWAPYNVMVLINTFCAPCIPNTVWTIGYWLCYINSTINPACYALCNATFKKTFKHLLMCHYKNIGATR", "assay": "NVS_GPCR_hM2: NovaScreen (NVS) G Protein-Coupled Receptor Assay for human Muscarinic, M2 Receptor (AID 2283273)", "method": "NVS_GPCR_hM2 is a biochemical, single-readout assay that uses extracted gene-proteins from CHO in a cell-free assay. Measurements were taken 1 hour after chemical dosing in a 96-well plate.NVS_GPCR_hM2 is one of one assay component(s) measured or calculated from the NVS_GPCR_hM2 assay. It is designed to make measurements of radioligand binding, a form of binding reporter, as detected with scintillation counting signals by Filter-based radiodetection technology.Data from the assay component NVS_GPCR_hM2 was analyzed into 1 assay endpoint. This assay endpoint, NVS_GPCR_hM2, was analyzed in the positive analysis fitting direction relative to DMSO as the negative control and baseline of activity. Using a type of binding reporter, loss-of-signal activity can be used to understand changes in the binding as they relate to the gene CHRM2. Furthermore, this assay endpoint can be referred to as a primary readout, because the performed assay has only produced 1 assay endpoint. To generalize the intended target to other relatable targets, this assay endpoint is annotated to the gpcr intended target family, where the subfamily is rhodopsin-like receptor.\nBinding assays used specific radioligands (tritiated, iodinated) with non-radioactive competitive displacement ligands in agonist or antagonist protocols (as indicated) and various reference compounds and inhibitors to titrate specific binding to receptors and transporters. Most enzyme assays (CYPs, kinases, phosphatases, proteases, HDACs) used recombinant protein and specific substrates (fluorescence mostly, some colorimetric and radioactive) and inhibitors, followed by a biochemical separation of substrate and product. All assays for the biochemical HTS were initially run in duplicate at a single concentration (10 uM for CYP450 assays and 25 uM for all others). […] Each assay was run with positive and negative controls, and concurrent controls on every plate. The follow-up (secondary) screen tested active chemical-pairs in concentration series, as well as a few additional assays not tested in the primary screen, some selected negative inactives, and several cases re-run in the concentration series for confirmatory purposes.", "values": [
      {"smiles": "S=C(S)NCCNC(=S)S.[Mn+2].[S-]C([S-])=NCCN=C([S-])[S-].[Zn+2]", "outcome": "inactive"},
      {"smiles": "CCCCC(CC)CN1C(=O)C2C3C=CC(C3)C2C1=O", "note": "(centres undefined)", "outcome": "inactive"},
      {"smiles": "Oc1ccc(C(c2ccc(O)cc2)C(Cl)(Cl)Cl)cc1", "AC50": "4.96 µM (active)"},
      {"smiles": "CCCOC(=O)NCCCN(C)C", "outcome": "inactive"},
      {"smiles": "CC(=O)[C@H]1CC[C@H]2[C@@H]3CCC4=CC(=O)CC[C@]4(C)[C@H]3CC[C@]12C", "outcome": "inactive"},
      {"smiles": "C=CCOC(Cn1ccnc1)c1ccc(Cl)cc1Cl", "note": "(centres undefined)", "AC50": "2.67 µM (active)"}
    ]},
    {"target": "human Muscarinic, M4 Receptor, CHRM4 (gene 1132) (UniProt P08173)", "sequence (P08173 whole entry, looked up)": "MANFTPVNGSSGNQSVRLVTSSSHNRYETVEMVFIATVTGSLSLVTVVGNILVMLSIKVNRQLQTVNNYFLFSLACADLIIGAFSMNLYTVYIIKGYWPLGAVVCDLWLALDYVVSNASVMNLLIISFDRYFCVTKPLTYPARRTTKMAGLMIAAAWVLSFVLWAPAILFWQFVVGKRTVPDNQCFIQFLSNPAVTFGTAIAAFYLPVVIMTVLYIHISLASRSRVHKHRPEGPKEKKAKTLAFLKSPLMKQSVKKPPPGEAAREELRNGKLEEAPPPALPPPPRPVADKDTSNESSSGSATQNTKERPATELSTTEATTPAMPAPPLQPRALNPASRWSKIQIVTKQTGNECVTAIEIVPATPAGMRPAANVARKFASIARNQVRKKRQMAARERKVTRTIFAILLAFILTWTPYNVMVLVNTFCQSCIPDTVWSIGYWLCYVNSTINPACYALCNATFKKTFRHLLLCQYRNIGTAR", "assay": "NVS_GPCR_hM4: NovaScreen (NVS) G Protein-Coupled Receptor Assay for human Muscarinic, M4 Receptor (AID 2283274)", "how_it_was_run": "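Filter-based scintillation counting of radioligand bound to CHO-expressed human M4 preparations after 1 h; loss of signal fitted versus DMSO. Initial duplicate testing at 25 uM, concentration-response follow-up for actives.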", "values": [
      {"smiles": "Oc1ccc(C(c2ccc(O)cc2)C(Cl)(Cl)Cl)cc1", "AC50": "6.62 µM (active)"},
      {"smiles": "CC(=O)[C@H]1CC[C@H]2[C@@H]3CCC4=CC(=O)CC[C@]4(C)[C@H]3CC[C@]12C", "outcome": "inactive"},
      {"smiles": "C=CCOC(Cn1ccnc1)c1ccc(Cl)cc1Cl", "note": "(centres undefined)", "AC50": "5.37 µM (active)"}
    ]},
    {"target": "human Neurokinin, NK2 Receptor, TACR2 (gene 6865) (UniProt P21452)", "sequence (P21452 whole entry, looked up)": "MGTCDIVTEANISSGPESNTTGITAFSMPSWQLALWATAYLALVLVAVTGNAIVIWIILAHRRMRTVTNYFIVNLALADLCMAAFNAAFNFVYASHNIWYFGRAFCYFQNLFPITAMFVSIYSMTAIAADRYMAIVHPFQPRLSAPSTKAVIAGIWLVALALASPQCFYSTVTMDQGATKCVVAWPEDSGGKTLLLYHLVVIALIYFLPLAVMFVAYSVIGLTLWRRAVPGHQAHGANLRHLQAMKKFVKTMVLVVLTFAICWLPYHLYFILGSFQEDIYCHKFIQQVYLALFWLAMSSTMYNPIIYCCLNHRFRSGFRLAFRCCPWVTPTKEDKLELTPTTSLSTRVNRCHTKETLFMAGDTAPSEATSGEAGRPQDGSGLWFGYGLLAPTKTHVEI", "assay": "NVS_GPCR_hNK2: NovaScreen (NVS) G Protein-Coupled Receptor Assay for human Neurokinin, NK2 Receptor (AID 2283278);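 further: actives reduce bound radioligand signal relative to DMSO baseline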", "how_it_was_run": "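CHO-derived membrane protein, radioligand displacement, filter scintillation read at 4 h post-dose. Single-point 25 uM in duplicate, then concentration series for actives; DMSO as negative control.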", "values": [
      {"smiles": "S=C(S)NCCNC(=S)S.[Mn+2].[S-]C([S-])=NCCN=C([S-])[S-].[Zn+2]", "AC50": "117 nM (active) and 135 nM (active) and 170 nM (active)"},
      {"smiles": "CC(C)(C)[C@@H](O)[C@@H](Cc1ccc(Cl)cc1)n1cncn1", "outcome": "inactive"},
      {"smiles": "CC(=O)S[C@@H]1CC2=CC(=O)CC[C@]2(C)[C@H]2CC[C@@]3(C)[C@@H](CC[C@@]34CCC(=O)O4)[C@H]12", "outcome": "inactive"},
      {"smiles": "Oc1ccc(C(c2ccc(O)cc2)C(Cl)(Cl)Cl)cc1", "outcome": "inactive"},
      {"smiles": "N[C@@H](Cc1cc(I)c(Oc2ccc(O)c(I)c2)c(I)c1)C(=O)O", "outcome": "inactive"},
      {"smiles": "Cc1nn(C)c(Oc2ccccc2)c1C=NOCc1ccc(C(=O)OC(C)(C)C)cc1", "outcome": "inactive"}
    ]}
  ]
}
